Data from PubChem BioAssay.
“And” between values parts separate entries of the source, which are not always exact repeats. Equal values may be shown once. The source made the active and inactive calls.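 Rule for the calls, unless noted: active = compounds whose cell count with miR-34 switched on is under 0.7 times the count with it off; inactive = the rest.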

Columns and labels:
[1] = liver-stage malaria parasite growth inhibition, primary screen, cell-based, HepG2, luciferase luminescence, HepG2 viability (AID 624349; in the data active = parasite load remaining mostly below about 12%, no sharp cut-off; inactive = mostly above about 10%;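 note: 100% = mean of DMSO negative control wells on the same plate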); settings: P. berghei liver stage in HepG2, luciferase luminescence, concentration not given here; parasite load remaining: stronger effect = lower value; viability: measured here: HepG2 viability without parasites
[2] = stimulators of nuclear beta-catenin in C2C12, primary screen, imaging, WNT3A-conditioned medium, mouse C2C12, NPC library (AID 1117326; in the data active = nuclear beta-catenin stimulation mostly above about 4.2%, no sharp cut-off; inactive = mostly below about 10%; note: reference of the scale not given here); settings: stronger effect = higher value
[3] = stimulators of insulin release from INS-1E, primary screen, cell-based, 5 mM glucose, NPC library (AID 1117329;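 active = compound raises insulin release from rat beta cells at 5 mM glucose, no numeric limit stated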; note: reference of the scale not given here); settings: rat INS-1E insulin secretion, at 10 µM, stronger effect = higher value
[4] = growth inhibition of GSK3B-pretreated HCT116 cells – cell-based, CellTiter-Glo, 0.2 to 20 µM (AID 1117336;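 active = compounds lowering colon cancer cell viability after pretreatment blocking the GSK3B kinase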); settings: HCT116 viability after GSK3B inhibitor, at 20 µM, stronger effect = higher value
[5] = inhibition of endothelial tube formation, primary screen, imaging, VEGF stimulated, CD31 staining, tube area, NPC library (AID 1117340;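 active = compound that reduces growth-factor-driven endothelial tube area in a mixed cell culture, no cutoff stated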); settings: VEGF-stimulated ADSC/ECFC co-culture, at 10 µM, stronger effect = higher value
[6] = glucagon-like peptide 1 release enhancers, primary assay, NCI-H716 cell line, NPC library (AID 1117341;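 active = compound raises GLP1 secretion from the human gut endocrine cells, with no numeric limit stated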; note: reference of the scale not given here); settings: NCI-H716 cells, at 10 µM, stronger effect = higher value
[7] = HCT116 colon cancer cell growth inhibition, primary screen, CellTiter-Glo luminescence, NPC library (AID 1117342;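 active = compounds that lower survival of HCT116 colon cancer cells in the luminescence readout, no numeric limit stated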); settings: at 20 µM (top of the series)
[8] = CellTiter-Glo luminescent readout of SW480 viability loss, NPC library primary (AID 1117343;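 active = compounds that lower viability of the colon cancer cells in the luminescence readout, with no numeric limit stated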); settings: CellTiter-Glo luminescence; at 20 µM (top of the series) unless noted
[9] = decreased DLD-1 cellular survival, CellTiter-Glo luminescent readout, NPC compound collection, primary HTS (AID 1117346;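 active = compounds that lower survival of DLD-1 colon cancer cells in the luminescence readout, no cutoff given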); settings: DLD-1 viability, CellTiter-Glo luminescence; at 20 µM (top of the series)
[10] = sensitizers of A549 cells to miR-34 induction, primary screen, imaging, A549 dox-inducible miR-34, nuclei and caspase counts (AID 1347080); settings: A549 miR-34 inducible, Hoechst nuclei count, 48 h
[11] = phospholipid biosynthesis inhibitors in animal cells, primary screen, cell-based, LOPAC library, screen 4 (AID 1347384; call rule not given here); settings: phospholipid biosynthesis inhibition screen, at 10 µM
[12] = survival rescue of mitochondrial mutant cells in low glucose, primary screen, MELAS cybrids, Rieske KO mouse fibroblasts, CellTiter-Glo (AID 1508586;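 active = mean z-score across replicates of 1.96 or higher in either the MELAS or the Rieske mutant cell line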;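 note: z relative to plate mean and SD of compound and empty wells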)
[13] = viability rescue of complex I mutant cybrids, primary screen, cell-based, galactose medium, ATP luminescence (AID 1645843;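 active = z-score of at least 1.8 in each of two replicates, scored against plate mean and spread of sample wells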;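 note: positive z means more ATP and so rescue of galactose-driven cybrid death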); settings: complex I mutant cybrid cells, 72 h, stronger effect = higher value
[14] = stronger effect = lower value, cell number ratio, induced over uninduced
[15] = measured here: relative caspase fold change +Dox/-Dox
[16] = measured here: total cells with miR-34 induction, stronger effect = lower value
[17] = measured here: total cells without miR-34 induction
[18] = MELAS cybrid survival, CellTiter-Glo 48 h, stronger effect = higher value
[19] = Rieske KO mouse fibroblast survival, CellTiter-Glo 72 h

Row | SMILES | parasite load remaining [1] | viability [1] | nuclear beta-catenin stimulation ([2]; at 10 µM) | nuclear beta-catenin stimulation ([2]; stimulation, at 2 µM) [%] | insulin secretion stimulation [3] | viability decrease [4] | tube area decrease [5] | GLP1 secretion stimulation [6] | inhibition of viability [7] | viability decrease (inhibition) [8] | viability decrease (inhibition) [9] | fold change [10, 14] | fold change [10, 15] | cell count [10, 16] | cell count [10, 17] | outcome [11] | z-score [12, 18] | z-score [12, 19] | z-score [13]
1 | C[N+](C)(C)CCOC(=O)CCC(=O)OCC[N+](C)(C)C | 28% (inactive) | 74.5% | 0.2% (inactive) | 1.4 | 0.95% (inactive) | 14% (inactive) | -17.3% (inactive) | 3.2% (inactive) | 3.4% (inactive) | -16.3% (inactive) | 3.4% (inactive) | 0.999 (inactive) and 0.895 (inactive) | 1.13 and 1.62 | 9370 and 9270 | 9380 and 10400 | inactive | -0.659 (inactive) | -1.43 | 0.34 (inactive) and -0.11 (inactive)
2 | CCCCCCCCCCCCCCC[C@H](O)[C@@H](N)CO | – | – | 43.1% (active) | 1.5 | 1% (inactive) | 72.1% (active) | 17.5% (inactive) | 7.7% (inactive) | 69.8% (active) | 143% (active) | 104% (active) | 0.915 (inactive) | 1.42 | 5120 | 5600 | – | – | – | –
3 | O=C(O)CN(CCOCCOCCN(CC(=O)O)CC(=O)O)CC(=O)O | – | – | 0% (inactive) | 0 | 1.45% (inactive) | 16.3% (inactive) | 6.4% (inactive) | 1.8% (inactive) | 5.2% (inactive) | -13.8% (inactive) | 1.8% (inactive) | 0.942 (inactive) | 1.12 | 9820 | 10400 | inactive | – | – | 0.34 (inactive)
4 | OCCN1CCN(CCCN2c3ccccc3C=Cc3ccccc32)CC1 | – | – | -0.5% (inactive) | 1.3 | 13.8% (inactive) | 5.9% (inactive) | 15% (inactive) | 2% (inactive) | 56.9% (active) | 80.2% (active) | 37.9% (inactive) | 1 (inactive) | 2.29 | 8600 | 8590 | inactive | -0.305 (inactive) | -0.132 | -0.685 (inactive)
5 | COc1cc(C)c(C=CC(C)=CC=CC(C)=CC(=O)O)c(C)c1C | – | – | 1% (inactive) | 1.9 | 2.8% (inactive) | 61.5% (active) | 45.4% (active) | -3.9% (inactive) | 52.1% (active) | 70.9% (active) | 78.6% (active) | 0.847 (inactive) | 1.06 | 6840 | 8080 | – | -0.108 (inactive) | 0.793 | –
6 | COc1cc(C=O)ccc1O | – | – | 1.6% (inactive) | 0.8 | 0.7% (inactive) | 1.37% (inactive) | 1.2% (inactive) | 0.6% (inactive) | -10.3% (inactive) | 49.1% (inactive) | 3.27% (inactive) | 0.931 (inactive) | 0.545 | 7990 | 8590 | – | -0.504 (inactive) | -0.136 | –
7 | CC1=C(CC(=O)O)c2cc(F)ccc2/C1=C\c1ccc(S(C)(=O)=O)cc1 | – | – | 0.1% (inactive) | -0.8 | -1.1% (inactive) | 39.5% (inactive) | 7.6% (inactive) | -0.4% (inactive) | 66.3% (active) | 88.7% (active) | 90.1% (active) | 0.998 (inactive) | 1.86 | 9240 | 9260 | inactive | – | – | 0.795 (inactive)
8 | CCCCc1ncc(/C=C(\Cc2cccs2)C(=O)O)n1Cc1ccc(C(=O)O)cc1 | 50.8% (inactive) | 110% | 0.4% (inactive) | 12.2 | 2.05% (inactive) | 9.7% (inactive) | -11.7% (inactive) | -2.1% (inactive) | 0% (inactive) | -13.7% (inactive) | -4.6% (inactive) | 1.04 (inactive) and 0.815 (inactive) | 0.751 and 0.591 | 10200 and 8890 | 9790 and 10900 | inactive | 0.334 (inactive) | -0.876 | 0.525 (inactive) and 0.34 (inactive)
9 | CCN(CC)CCCN(c1ccccc1)C1Cc2ccccc2C1 | – | – | -1.7% (inactive) | -1.3 | 32.5% (active) | 33.8% (inactive) | 22.2% (inactive) | -4.5% (inactive) | 50.6% (active) | 53.5% (active) | 32.5% (inactive) | 1.07 (inactive) | 1.01 | 8050 | 7530 | inactive | – | – | -1.11 (inactive)
10 | N[C@@H](CC(=O)O)C(=O)O | – | – | 0% (inactive) | -0.6 | 1.3% (inactive) | 7.1% (inactive) | -11.9% (inactive) | -0.5% (inactive) | 1.9% (inactive) | -18.5% (inactive) | 1.6% (inactive) | 1 (inactive) | 1.56 | 10800 | 10700 | inactive | – | – | 0.255 (inactive)
11 | C(=C\c1ccccc1)/CN1CCN(C(c2ccccc2)c2ccccc2)CC1 | 32.6% (inactive) and 111% (inactive) | 52.6% and 87.5% | 1.7% (inactive) | 0.3 | -1.8% (inactive) | 88.8% (active) | 26.3% (inactive) | -2.7% (inactive) | 84.4% (active) | 97.3% (active) | 99.3% (active) | 0.969 (inactive) and 0.928 (inactive) | 1.77 and 1.18 | 7700 and 8780 | 7950 and 9460 | inactive | 0.0624 (inactive) | -0.105 | -0.01 (inactive)
12 | CCNC(=O)N1CCN(CCCC(c2ccc(F)cc2)c2ccc(F)cc2)CC1 | – | – | 0.3% (inactive) | -1.1 | 1.1% (inactive) | 50.7% (active) | 17.1% (inactive) | 7.1% (inactive) | 85.2% (active) | 119% (active) | 57.7% (active) | 0.987 (inactive) | 1.62 | 6860 | 6940 | inactive | – | – | -1.42 (inactive)
13 | CCC(=O)c1ccc2c(c1)N(CCCN(C)C)c1ccccc1S2 | – | – | 0.3% (inactive) | -0.2 | 33.8% (active) | 24.5% (inactive) | 48.9% (active) | -2.4% (inactive) | 46.9% (inactive) | 65.1% (active) | 20.4% (inactive) | 0.872 (inactive) | 0.831 | 1900 | 2180 | inactive | – | – | -1.19 (inactive)
14 | O=S(=O)(O)Oc1ccc(C(c2ccc(OS(=O)(=O)O)cc2)c2ccccn2)cc1 | – | – | -1.8% (inactive) | 1.7 | -1.2% (inactive) | -2.3% (inactive) | 11.8% (inactive) | 1.3% (inactive) | -5.5% (inactive) | -2.2% (inactive) | -5.9% (active) | 0.9 (inactive) | 1.41 | 8720 | 9690 | – | -0.185 (inactive) | -0.14 | –
15 | COc1ccc(CCN(C)CCCC(C#N)(c2cc(OC)c(OC)c(OC)c2)C(C)C)cc1OC (stereo unspecified) | – | – | 1% (inactive) | 0.7 | 0.45% (inactive) | -1.5% (inactive) | 6.2% (inactive) | 5.2% (inactive) | 18.9% (inactive) | 22% (inactive) | 4.6% (inactive) | 1.02 (inactive) and 0.953 (inactive) | 0.481 and 1.24 | 9650 and 5610 | 9490 and 5880 | inactive | – | – | -0.635 (inactive)
16 | Cc1nc2c([nH]1)c(=O)n(C)c(=O)n2Cc1ccco1 | 89.1% (inactive) | 184% | -1.1% (inactive) | -0.9 | 5.4% (inactive) | 4.7% (inactive) | -13.8% (inactive) | 2.9% (inactive) | 4.7% (inactive) | 11.9% (inactive) | 11.1% (inactive) | 0.936 (inactive) and 0.904 (inactive) | 1.31 and 1.1 | 10100 and 8410 | 10800 and 9310 | inactive | 0.342 (inactive) | -0.476 | 0.455 (inactive) and 1.9 (inactive)
